# Measured values as given in the supplement of paper PMC6555819.
# Tests used:
# Experiment in all cases: PBM binding z-score (relative to random genomic background probes); higher = stronger binding; sequences stand for … in GC…GCGATTGACAGCGTAGAATGAAGG
# [1] = test system: FXR:RXRa (NR concentration 270 nM, RXRa partner concentration 90 nM)
# Summary of the method: (§1)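 Ligand-free nuclear receptor dimers were bound for 1 h to custom Agilent 4×180K protein-binding microarrays. Detection used antibodies against each partner (one per run). Binding z-scores rest on regression-normalized fluorescence, with random background probes as the reference.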
# [2] = test system: LXRa:RXRa (NR concentration 270 nM, RXRa partner concentration 90 nM)
# Summary of the method: as §1
# [3] = test system: LXRa homodimer (NR concentration 270 nM)
# Summary of the method: as §1
# [4] = test system: LXRb:RXRa (NR concentration 270 nM, RXRa partner concentration 90 nM)
# Summary of the method: as §1
# [5] = test system: LXRb homodimer (NR concentration 270 nM)
# Summary of the method: as §1
# [6] = test system: PPARa:RXRa (NR concentration 270 nM, RXRa partner concentration 90 nM)
# Summary of the method: as §1
# [7] = test system: PPARg:RXRa (NR concentration 180 nM, RXRa partner concentration 90 nM)
# Summary of the method: as §1
# [8] = test system: PPARg:RXRa 270nM:90nM, anti-RXR (NR concentration 270 nM, RXRa partner concentration 90 nM)
# Summary of the method: as §1
# [9] = test system: PPARg:RXRa 30nM:10nM, anti-RXR (NR concentration 30 nM, RXRa partner concentration 10 nM)
# Summary of the method: as §1
# [10] = test system: PPARg:RXRa 90nM:30nM, anti-RXR (NR concentration 90 nM, RXRa partner concentration 30 nM)
# Summary of the method: as §1
# [11] = test system: PPARg:RXRa DBDmut IVT, anti-RXR (DBD mutation: RXRa K156A/R161A, NR concentration 270 nM, RXRa partner concentration 90 nM)
# Summary of the method: as §1
# [12] = test system: PPARg:RXRa IVT, anti-PPARg (NR concentration 270 nM, RXRa partner concentration 90 nM)
# Summary of the method: as §1
# [13] = test system: PPARg DBDmut:RXRa IVT, anti-PPARg (DBD mutation: PPARg1 K132A/R137A, NR concentration 270 nM, RXRa partner concentration 90 nM)
# Summary of the method: as §1
# [14] = test system: PPARg DBDmut IVT, anti-PPARg (DBD mutation: PPARg1 K132A/R137A, NR concentration 270 nM)
# Summary of the method: as §1
# [15] = test system: PPARg homodimer (NR concentration 180 nM)
# Summary of the method: as §1
# [16] = test system: PXR:RXRa (NR concentration 270 nM, RXRa partner concentration 90 nM)
# Summary of the method: as §1
# [17] = test system: PXR homodimer (NR concentration 270 nM)
# Summary of the method: as §1
# [18] = test system: RARa:RXR (NR concentration 270 nM, RXRa partner concentration 90 nM)
# Summary of the method: as §1
# [19] = test system: RARa homodimer (NR concentration 270 nM)
# Summary of the method: as §1
# [20] = test system: RARb:RXRa (NR concentration 270 nM, RXRa partner concentration 90 nM)
# Summary of the method: as §1
Sequence,PBM binding z-score [1],PBM binding z-score [2],PBM binding z-score [3],PBM binding z-score [4],PBM binding z-score [5],PBM binding z-score [6],PBM binding z-score [7],PBM binding z-score [8],PBM binding z-score [9],PBM binding z-score [10],PBM binding z-score [11],PBM binding z-score [12],PBM binding z-score [13],PBM binding z-score [14],PBM binding z-score [15],PBM binding z-score [16],PBM binding z-score [17],PBM binding z-score [18],PBM binding z-score [19],PBM binding z-score [20]
CGAACGAGGGCTTGAGTTGATAGCAAATGCCGAT,-0.357,-0.589,-0.512,-0.688,-0.924,-0.425,0.25,-0.478,-0.548,-0.639,0.359,-0.447,-0.831,-1.02,-0.915,-0.245,-0.409,-0.285,-0.522,-0.252
CCTATTAGTTGCCCATAAGGGCAACCGAAGCTCG,0.523,0.339,0.425,0.645,0.866,0.517,0.154,0.281,-0.263,0.0446,-0.00448,0.926,0.125,1.13,0.921,0.597,0.552,0.824,1.45,1.29
TCATATAGGTAAATGCCAGGTGAAAGTCCGATCT,1.31,1.12,0.378,0.902,0.0242,1.62,0.873,2.48,3.67,3.1,4.32,2.79,1.11,0.542,0.867,0.553,0.292,1.21,0.678,0.624
ACTTACGAGTCAACGAGGTTATAGCACGCGTATA,0.899,1.12,0.413,1.26,0.307,1.73,0.967,0.553,0.564,0.254,-0.235,0.267,1.03,0.64,0.175,1.51,0.513,1.68,-0.00172,0.738
CCAACTGGGCCATTCAGAGGTCATTGATCATATG,3,4.24,6.53,3.67,0.435,3.9,2.89,3.16,0.622,2.16,5.18,4.66,0.485,-0.774,4.42,5.05,2.64,4.72,0.73,3.02
ACAGACAGGTGAGTGAAGGTAACTGAGCTGGACG,0.439,-0.0639,-0.513,-0.288,-0.405,0.393,0.534,0.106,-0.146,-0.11,0.252,0.903,-0.468,-0.756,-0.197,0.0727,-0.00734,0.487,-0.0985,0.632
ATATGTAGGTTAAGGGCCATTCAGGTTGGTTCGC,0.756,0.989,0.305,0.911,0.0829,4.43,7.86,7.32,6.65,7.62,7.52,6.88,2.91,2.4,1.27,0.874,0.768,0.938,0.601,1.5
ATCTCTTGGTAACAAGTTCAGTGAAAGAGAGGAC,0.45,0.448,0.452,0.565,0.787,0.547,-0.00548,0.156,0.0559,0.28,-0.454,0.272,0.927,1.13,0.303,1.67,1.14,0.676,0.0703,1.37
CCTCCGAGGACAACAGGAGGTCAGAGCTGCCAGA,1.35,2.3,2.21,1.51,-0.302,2.02,0.575,0.211,-0.642,-0.107,-0.0648,0.335,-1.15,-1.76,1.29,2.17,0.291,2.7,-0.117,2.88
TGTCAAAGTTCACAGGTAACGTAAGTATCCACAC,6.59,5.87,3.37,4.04,1.49,6.02,8.64,7.43,5.54,7.12,0.161,4.5,1.61,1.53,2.45,4.48,2.4,3.92,1.08,5.05
ACTCGCAGGCCAAGTTTGGGTCACTCAAACAAAG,0.277,0.222,-0.578,0.571,-0.644,1.39,-0.313,0.179,-0.845,-0.263,0.227,0.485,-0.206,-0.189,0.897,0.84,-0.477,1.47,-0.257,1.89
ATCTCTAGGTAAAGTTCAGTGCAAGATCGATAGA,1.53,2.29,2.02,1.43,0.722,2.52,3.48,4.48,2.63,4.43,2.92,2.81,0.415,1.22,2.51,2.32,1.67,1.49,1.38,2.78
CTCGAACGGTCGTGCTCAGGTGAGTATACCAAAC,-0.183,-0.208,-0.21,-0.274,-0.517,-0.309,-0.285,-0.662,-0.759,-1.01,0.143,-0.0947,-0.8,-0.726,0.0744,-0.455,-0.32,-0.252,-0.56,0.781
CCTTACGGGCCACTGACAGGTTATAGCATTTGGA,-0.0975,-0.00158,0.136,-0.0299,-0.59,0.315,0.415,0.0355,-0.0145,-0.254,0.882,0.315,-0.753,-0.329,0.129,-0.136,-0.0803,0.247,0.161,0.69
CCAGACAGGTGAAAGGTAACTCATTCTGGTACGC,0.79,0.853,0.0278,1.09,-0.276,3.51,5.48,6.19,3.72,6.34,2.34,3.01,-0.114,-0.175,1.3,1.12,0.37,2.12,1.09,1.4
ACAGACAGGTGACTGAAGGTAACTCAGCTGGACG,0.0674,0.59,-0.72,-0.364,-1.02,0.299,0.781,0.364,-0.0254,0.262,0.539,0.434,0.745,-0.576,-0.875,-0.321,-0.503,0.0913,-0.597,0.563
CGTCCAAGGTCAAGGTCAGTGACAGAGACTCGAA,7.96,5.86,1.34,4.71,0.819,5.76,6.3,6.48,2.85,4.82,4.03,4.87,1.18,-0.455,4.7,5.25,1.84,5.72,2.23,5.75
AATACCGGGTCACTAGGCCAGAGTAGGTACGAAT,4.09,3.51,0.369,2.69,0.134,5.09,6.97,5.93,2.96,4.9,4.09,6.04,0.988,0.334,1.7,2.32,-0.108,3.37,0.616,3.47
ATATGTAGGTTACATTCGGGTCATTCAGGCTATG,2.91,4.73,1.76,3.19,1.04,4.3,5.53,5.07,2.31,4.62,7.46,7.26,5.28,2.88,2.4,3.85,3.72,3.65,1.02,2.32
CGTCAAAGTTCAAATAAGGTAACGTAAAGCACGC,7.39,6.55,4.89,4.17,3.25,4.95,4.86,5.6,2.25,4.67,0.597,2.21,0.83,1.03,4.04,5.39,5.14,4.21,2.53,5.08
TGAATGAGGTTATAAGGTCAGGGAACGTTGCAAA,5.12,4.24,0.615,3.38,0.153,5.17,5.07,5.43,2.33,4.46,2.58,4.37,1.54,1.21,2.82,4.17,0.241,5.68,0.814,3.88
ATCTCTAGGGAAAGTTCAGTGAAAGATCGATAGA,0.806,1.28,0.993,0.942,0.681,1.42,0.591,1.84,0.725,1.51,0.291,0.739,0.561,0.968,1.06,1.52,1.46,1.38,1.07,2.61
TAGCCTAGGTCATGGGCTAGTATACCACGCGAAC,4.37,3.22,-0.104,1.86,-0.806,4.16,3.61,3.3,0.951,2.07,1.15,3.37,0.577,-0.926,1.36,1.6,-0.606,2.74,-0.439,3.86
TCATATAGGTAAAAGGTGAAAGACGGTGTGGTAA,2.04,2.03,0.309,2.05,0.213,5.1,9.86,8.73,9.9,10.6,5.58,5.42,1.69,1.75,3.5,1.66,0.734,3.13,1.65,1.91
AGTCAAACTTCACTAGGTAACGTAAGATTCAGCT,-0.0326,-0.0348,-0.0758,0.0812,0.248,0.271,0.504,0.268,0.187,0.101,1.97,2.66,0.854,1.24,0.579,-0.238,0.241,-0.00905,-0.136,0.174
TGTCGGAGGACACGAAGGTCAGAGCTTTCCAGAG,1.23,1.44,-0.131,0.759,-0.905,1.81,0.574,1.14,-0.39,0.47,-0.402,1.54,-0.86,-0.906,1.05,1.79,0.826,1.84,0.146,3.46
AGAGACAGGTGATGAAGGTAACTCAGGCTATCAT,0.266,0.0997,0.0687,0.476,0.372,0.328,0.629,0.513,0.448,0.733,-0.111,0.416,0.748,0.187,0.847,0.283,0.671,0.263,1.15,0.706
TCTTGTAGATCAATAGGAGGTTAAGAAAGATCGA,0.54,1.36,0.474,0.851,0.157,1.36,0.389,1.57,2.93,2.25,1.97,0.955,0.693,0.624,0.344,0.712,0.557,1.04,0.522,0.202
GCTGCTAGGTCAGGTTGGTCAGCTACCGGGTACG,1.12,0.526,-0.544,0.265,-0.337,1.4,0.0957,0.884,-0.631,0.221,2.57,2.37,-0.857,-0.886,0.811,0.288,-0.331,0.391,-0.864,3.32
